This note sets out measurements from PubChem BioAssay (NCI).

Test systems include HCT-15 colon; HT29 colon; SNB-75 CNS; SNB-19 CNS; U251 CNS; SK-MEL-5 melanoma; UACC-62 melanoma; LOX IMVI melanoma; SK-MEL-28 melanoma.
Test in all cases: NCI-60 one-dose screen, 48 h (100 = growth as untreated, 0 = no growth, -100 = all killed)
Conditions in all cases: 10 µM unless noted

The panel holds about 83,000 compounds, 20% with a hit somewhere; the sample as a whole holds those more often.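 Percent growth is the endpoint: 0 to 100 indicates growth inhibition (40 means 60% inhibition), 0 means no net growth, and negative values indicate cell death.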 A number with no mark means an inactive call. Active and inactive are the calls of the source. Rule for the calls: active = growth percent below 10; inactive = the rest.

In the case of `O=[N+]([O-])c1ccc(OCCO)cc1`, the growth in the assay with HCT-15 colon was 101%; in the assay on HT29 colon, 108%; with SNB-75 CNS, 103%; with SNB-19 CNS, 101%; in the assay with U251 CNS, 104%; with SK-MEL-5 melanoma, 109%. Moreover, the growth in the assay with UACC-62 melanoma is 96.9%; in the assay with LOX IMVI melanoma, 97.8%; in the assay with SK-MEL-28 melanoma, 114%.
As to `CCCCCCCOc1c(OC)cc(C2CC(=O)Nc3c2c(C)nn3-c2nc3ccccc3[nH]2)cc1OC` (centres undefined), the growth with HCT-15 colon was 0.5% (active); in the assay with HT29 colon, -2.41% (active); in the assay on SNB-75 CNS, -31.5% (active); in the assay with SNB-19 CNS it was 16.1%; in the assay with U251 CNS it was -58.2% (active); in the assay with SK-MEL-5 melanoma, -83.7% (active). Moreover, the growth in the assay with UACC-62 melanoma is -49.2% (active); in the assay with LOX IMVI melanoma it was -89.2% (active); in the assay with SK-MEL-28 melanoma, -9.72% (active).
In the case of `Cc1cc(NCc2cc(Nc3ccnc4cc(Cl)ccc34)ccc2F)nc(N2CCCC2)n1`, the growth in the assay on HCT-15 colon is -60.7% (active); with HT29 colon it was -40.2% (active); in the assay with SNB-75 CNS, -87.3% (active); in the assay with SNB-19 CNS, 28.9%; in the assay on U251 CNS, -64.7% (active); with SK-MEL-5 melanoma, -94.2% (active). The growth was -62.6% (active) in the assay with UACC-62 melanoma, -92.8% (active) with LOX IMVI melanoma and -69.4% (active) in the assay with SK-MEL-28 melanoma.
As to `O=C1/C(=C/c2ccccc2)CCc2nc3ccccc3c(/C=C/c3ccc(Cl)cc3)c21`, the growth with HCT-15 colon is 69.4%; with HT29 colon, 81.3%; in the assay on SNB-75 CNS it was 76.5%; with SNB-19 CNS, 96.3%; with U251 CNS, 93.2%; with SK-MEL-5 melanoma, 89.8%. Also, the values for the growth with UACC-62 melanoma, in the assay on LOX IMVI melanoma and in the assay on SK-MEL-28 melanoma were 73%, 84.7% and 91.8%, respectively.
For the compound `Nc1ccc2c(c1)c(N)nn2C(=O)Nc1ccc(Cc2ccccc2)cc1`, the growth in the assay with HCT-15 colon was 44.5%; in the assay on HT29 colon it was 76.8%; in the assay with SNB-75 CNS it was 126%; with SNB-19 CNS, 105%; in the assay with U251 CNS, 59.9%; with SK-MEL-5 melanoma it was 71.7%. Moreover, the growth in the assay on UACC-62 melanoma is 7.09% (active); in the assay with LOX IMVI melanoma it was 40.3%; with SK-MEL-28 melanoma it was 115%.
On to `COc1ccc(S(=O)(=O)NCCNc2nccc(-c3c(-c4cccc(F)c4)nc4sccn34)n2)cc1`, for which the growth with HCT-15 colon is 23.4%; in the assay on HT29 colon it was 23.9%; in the assay with SNB-75 CNS it was -0.29% (active); in the assay with SNB-19 CNS, 58.3%; in the assay with U251 CNS, 52.5%; in the assay with SK-MEL-5 melanoma it was 9.62% (active). The growth with UACC-62 melanoma is 39%; in the assay on LOX IMVI melanoma, 32.9%; in the assay with SK-MEL-28 melanoma it was 60%.
As for `COc1ccc(-c2nc(SCCC(C)C)nc(N/N=C\c3ccccc3O)c2C#N)cc1`, the growth in the assay with HCT-15 colon is 86.6%; in the assay with HT29 colon, 103%; with SNB-75 CNS, 74.8%; in the assay with SNB-19 CNS it was 72.4%; with U251 CNS, 60.5%; with SK-MEL-5 melanoma, 94.2%. The figures for the growth in the assay with UACC-62 melanoma, in the assay on LOX IMVI melanoma and in the assay on SK-MEL-28 melanoma were 90%, 84.6% and 99.1%, respectively.
Take `Cc1cc(=O)oc2c1ccc1oc(C#N)c(C)c12`: the growth was 98.9% in the assay with HCT-15 colon; 93.4% with HT29 colon; 92.9% with SNB-75 CNS; 99.9% with SNB-19 CNS; 99.4% with U251 CNS; 100% in the assay on SK-MEL-5 melanoma. In addition, the growth was 99.9% in the assay on UACC-62 melanoma, 88.2% with LOX IMVI melanoma and 96.5% in the assay on SK-MEL-28 melanoma.
Take `CC(C)(C)c1ccc(/C=C/C(=O)Nc2ccc(O)cc2)cc1`: the growth with HCT-15 colon is 43.4%; with HT29 colon it was 18.7%; in the assay with SNB-75 CNS, 96.6%; in the assay with SNB-19 CNS, 83.3%; in the assay with U251 CNS, 72.8%; in the assay with SK-MEL-5 melanoma it was 51.4%. Further, the values for the growth in the assay with UACC-62 melanoma, with LOX IMVI melanoma and in the assay on SK-MEL-28 melanoma were 55.1%, -3.96% (active) and 86.5%, respectively.
As for `COCCN(C(=O)c1ccc(F)cc1F)c1c(N)n(Cc2ccccc2)c(=O)[nH]c1=O`, the growth was 98.8% with HCT-15 colon; 104% in the assay with HT29 colon; 105% in the assay with SNB-75 CNS; 106% in the assay with SNB-19 CNS; 100% in the assay with U251 CNS; 108% in the assay with SK-MEL-5 melanoma. The growth in the assay on UACC-62 melanoma was 94.3%; in the assay with LOX IMVI melanoma it was 99.3%; in the assay on SK-MEL-28 melanoma it was 114%.
As for `O=c1oc2ccccc2c(Cl)c1Cl`, the growth in the assay with HCT-15 colon was 38.9%; in the assay on HT29 colon, 105%; with SNB-75 CNS it was 82.4%; in the assay with SNB-19 CNS it was 91.7%; with U251 CNS it was 49.1%; with SK-MEL-5 melanoma it was 46.1%. The growth was 74.7% with UACC-62 melanoma, 10.5% in the assay with LOX IMVI melanoma and 72.4% with SK-MEL-28 melanoma.
Regarding `CC/C=C\CCC/C=C1/C(=O)C=C[C@@H]1C/C=C\CCCC(=O)O`, the growth was 53.7% in the assay with HCT-15 colon; 31.9% in the assay on HT29 colon; 86.5% in the assay on SNB-75 CNS; 69.2% in the assay on SNB-19 CNS; 39.8% with U251 CNS; 16.9% with SK-MEL-5 melanoma. Moreover, the growth was 15.6% in the assay with UACC-62 melanoma, 0.644% (active) with LOX IMVI melanoma and 87.1% in the assay with SK-MEL-28 melanoma.
In the case of `CS(=O)c1cccc(-c2ccc3nc(N)n(-c4ccc(C(F)(F)F)cc4)c(=O)c3c2)c1` (centres undefined), the growth in the assay on HCT-15 colon is 105%; in the assay on HT29 colon it was 99.8%; in the assay on SNB-75 CNS it was 114%; in the assay on SNB-19 CNS, 91.7%; in the assay on U251 CNS, 88.9%; in the assay with SK-MEL-5 melanoma it was 87.8%. Further, the growth with UACC-62 melanoma is 95%; in the assay with LOX IMVI melanoma, 88.1%; with SK-MEL-28 melanoma, 114%.
Regarding `C#Cc1cccc(NC(=O)c2ccc(NC(=O)CCl)cc2)c1`, the growth in the assay on HCT-15 colon was -57% [8.25 µM] (active); with HT29 colon it was 34.5% [8.25 µM]; in the assay with SNB-75 CNS, 32.2% [8.25 µM]; with SNB-19 CNS, 8.27% [8.25 µM] (active); in the assay on U251 CNS it was -90.1% [8.25 µM] (active); in the assay with SK-MEL-5 melanoma, -56.7% [8.25 µM] (active). Further, the growth was 7.2% [8.25 µM] (active) with UACC-62 melanoma, -77.5% [8.25 µM] (active) with LOX IMVI melanoma and 54% [8.25 µM] in the assay on SK-MEL-28 melanoma.
As to `CCc1ccccc1-n1c(-c2ccc(Cl)cc2)cc(-c2ccc(OC)cc2)c(C#N)c1=O`, the growth in the assay on HCT-15 colon is 99.6%; in the assay on HT29 colon, 103%; with SNB-75 CNS, 93%; in the assay with SNB-19 CNS it was 105%; with U251 CNS, 114%; with SK-MEL-5 melanoma, 101%. For the same compound, the values for the growth in the assay on UACC-62 melanoma, in the assay with LOX IMVI melanoma and in the assay with SK-MEL-28 melanoma were 89.1%, 89.6% and 109%, respectively.
Regarding `Nc1cc2c3c(cccc3c1)C(=O)N(CCN1CCCC1)C2=O`, the growth with HCT-15 colon was 30.3%; in the assay on HT29 colon it was 26.2%; in the assay with SNB-75 CNS, 48%; in the assay with SNB-19 CNS it was 41.9%; in the assay on U251 CNS it was 28.9%; with SK-MEL-5 melanoma it was 9.37% (active). Also, the results for the growth in the assay on UACC-62 melanoma, in the assay with LOX IMVI melanoma and with SK-MEL-28 melanoma were 26.6%, 11.9% and 62.3%, respectively.
With `CC1CC(C(C)(C)C)C(=O)C(C(C)(C)C)C1` (centres undefined), the growth in the assay on HCT-15 colon was 97.8%; in the assay with HT29 colon, 93.4%; in the assay on SNB-75 CNS, 105%; in the assay on SNB-19 CNS, 106%; in the assay with U251 CNS, 105%; in the assay on SK-MEL-5 melanoma, 105%. Moreover, the growth is 100% with UACC-62 melanoma, 106% with LOX IMVI melanoma and 116% with SK-MEL-28 melanoma.
As to `CN(C)CC1=NC2SC=C(c3ccccc3)C2C(=O)N1CC#N` (centres undefined), the growth was 105% with HCT-15 colon; 101% in the assay with HT29 colon; 87.6% with SNB-75 CNS; 108% with SNB-19 CNS; 104% with U251 CNS; 107% in the assay on SK-MEL-5 melanoma. Besides, the growth was 87.3% in the assay with UACC-62 melanoma, 99.7% in the assay on LOX IMVI melanoma and 119% in the assay on SK-MEL-28 melanoma.
For `Cc1ccc(CCC(=O)Nc2ncc(Cc3cc(Cl)ccc3Cl)s2)o1`, the growth in the assay with HCT-15 colon is 12.5%; in the assay on HT29 colon, 4.92% (active); in the assay with SNB-75 CNS it was -1.75% (active); in the assay with SNB-19 CNS, 21.7%; in the assay with U251 CNS, 18%; in the assay with SK-MEL-5 melanoma, 7.9% (active). Further, the growth in the assay on UACC-62 melanoma is 21.2%; in the assay with LOX IMVI melanoma it was 13.3%; in the assay with SK-MEL-28 melanoma, 55.7%.
Consider `CCN(CC)CCN1CC(O)=C(c2nc(-c3ccc(Cl)cc3)cs2)C1=N`, for which the growth is -13.4% (active) with HCT-15 colon; -18.1% (active) in the assay with HT29 colon; 46.7% with SNB-75 CNS; 66.3% in the assay on SNB-19 CNS; -48.2% (active) with U251 CNS; -1.71% (active) in the assay on SK-MEL-5 melanoma. Moreover, the growth is -81.4% (active) with UACC-62 melanoma, -61.4% (active) in the assay on LOX IMVI melanoma and -66.7% (active) with SK-MEL-28 melanoma.
Consider `COc1ccc(C(=O)Nn2c(NCC(=O)N3c4ccccc4Sc4ccccc43)nnc2-c2ccc(O)cc2)cc1`, for which the growth in the assay with HCT-15 colon is 96.9%; in the assay on HT29 colon, 98.2%; with SNB-75 CNS, 115%; in the assay on SNB-19 CNS, 111%; in the assay on U251 CNS, 97%; with SK-MEL-5 melanoma, 104%. The growth in the assay on UACC-62 melanoma is 104%; in the assay with LOX IMVI melanoma it was 98.4%; in the assay with SK-MEL-28 melanoma, 119%.
